Here are results for 5 sequences from publication PMC11006913.

Numbering of substitutions follows the chain as printed.

What all share (assay): PBM; 200 nM protein, PBS
Holding throughout (conditions): dsDNA, one strand shown

In assay [1] the target is HOXB9 (Homo sapiens, UniProt P17482 171-250, T197M).
The target of assay [2] is T1, PAX4 (Homo sapiens, UniProt O43316 9-242, R200K).
T1 sequence: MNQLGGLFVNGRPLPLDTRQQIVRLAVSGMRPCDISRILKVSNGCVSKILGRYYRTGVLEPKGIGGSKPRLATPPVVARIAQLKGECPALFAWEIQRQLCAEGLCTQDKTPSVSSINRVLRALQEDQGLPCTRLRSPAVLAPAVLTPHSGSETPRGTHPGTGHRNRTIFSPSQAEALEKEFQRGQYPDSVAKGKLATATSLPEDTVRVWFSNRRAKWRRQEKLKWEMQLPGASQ

Assay [3] concerns the target T2, PAX4 (Homo sapiens, UniProt O43316 9-242).
T2 sequence: T1 sequence with K192R

Assay [4] addresses HOXA2 (Homo sapiens, UniProt O43364 129-215, R185T).
In assay [5] the target is HOXB9 (Homo sapiens, UniProt P17482 171-250).
Chain of HOXB9 (Homo sapiens, UniProt P17482 171-250) (P17482 171-250): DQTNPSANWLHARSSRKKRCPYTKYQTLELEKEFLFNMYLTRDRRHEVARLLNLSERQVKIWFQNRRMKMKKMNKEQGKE
Assay [6] has as its target ALX3 (Homo sapiens, UniProt O95076 139-225, N203Q).
For assay [7], the target named is T3, PAX4 (Homo sapiens, UniProt O43316 9-242, R200Q).
T3 sequence: T1 sequence with K192Q

Assay [8] deals with HOXA2 (Homo sapiens, UniProt O43364 129-215, R185K).
Chain of HOXA2 (Homo sapiens, UniProt O43364 129-215, R185K) (O43364 129-215 R185K): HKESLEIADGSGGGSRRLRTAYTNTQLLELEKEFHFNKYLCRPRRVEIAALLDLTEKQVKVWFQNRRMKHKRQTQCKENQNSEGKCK
In assay [9] the target is T4, PAX4 (Homo sapiens, UniProt O43316 9-242, F177V).
T4 sequence: T1 sequence with F169V, K192R

Assay [10] deals with ALX3 (Homo sapiens, UniProt O95076 139-225).
Chain of ALX3 (Homo sapiens, UniProt O95076 139-225) (O95076 139-225): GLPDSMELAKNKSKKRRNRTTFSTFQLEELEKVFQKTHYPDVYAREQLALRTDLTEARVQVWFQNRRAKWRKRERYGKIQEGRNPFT
In assay [11] the target is T5, PAX4 (Homo sapiens, UniProt O43316 9-242, F177Y).
T5 sequence: T1 sequence with F169Y, K192R

Assay [12] addresses ALX3 (Homo sapiens, UniProt O95076 139-225, L168Q).
For assay [13], the target named is HOXB9 (Homo sapiens, UniProt P17482 171-250, R186Q).
Chain of HOXB9 (Homo sapiens, UniProt P17482 171-250, R186Q) (P17482 171-250 R186Q): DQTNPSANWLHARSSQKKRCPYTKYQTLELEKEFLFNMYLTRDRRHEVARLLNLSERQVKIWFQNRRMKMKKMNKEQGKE
The target in assay [14] is ALX3 (Homo sapiens, UniProt O95076 139-225, L168V).
Chain of ALX3 (Homo sapiens, UniProt O95076 139-225, L168V) (O95076 139-225 L168V): as the sequence (O95076 139-225) above, with L30V counted along it
Assay [15] concerns the target T6, PAX4 (Homo sapiens, UniProt O43316 9-242, R227W).
T6 sequence: T1 sequence with K192R, R219W

Assay [16] concerns the target HOXA2 (Homo sapiens, UniProt O43364 129-215, Y150S).
Assay [17] has as its target ALX3 (Homo sapiens, UniProt O95076 139-225, N203S).
Assay [18] concerns the target HOXA2 (Homo sapiens, UniProt O43364 129-215).
For assay [19], the target named is MSX2 (Homo sapiens, UniProt P35548 130-214, R199I).
Chain of MSX2 (Homo sapiens, UniProt P35548 130-214, R199I) (P35548 130-214 R199I): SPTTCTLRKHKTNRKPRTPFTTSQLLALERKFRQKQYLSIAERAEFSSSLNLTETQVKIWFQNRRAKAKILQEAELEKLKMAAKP
Assay [20] has as its target MSX2 (Homo sapiens, UniProt P35548 130-214).
For assay [21], the target named is PROP1 (Homo sapiens, UniProt O75360 56-141).
Chain of PROP1 (Homo sapiens, UniProt O75360 56-141) (O75360 56-141): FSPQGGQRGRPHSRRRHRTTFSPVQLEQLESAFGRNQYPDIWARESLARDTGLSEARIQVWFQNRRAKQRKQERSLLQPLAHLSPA
In assay [22] the target is PROP1 (Homo sapiens, UniProt O75360 56-141, R99H).
Chain of PROP1 (Homo sapiens, UniProt O75360 56-141, R99H) (O75360 56-141 R99H): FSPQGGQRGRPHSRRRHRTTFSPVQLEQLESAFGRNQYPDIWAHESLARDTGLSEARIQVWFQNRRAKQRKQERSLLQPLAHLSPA
The target in assay [23] is PROP1 (Homo sapiens, UniProt O75360 56-141, F88S).
Chain of PROP1 (Homo sapiens, UniProt O75360 56-141, F88S) (O75360 56-141 F88S): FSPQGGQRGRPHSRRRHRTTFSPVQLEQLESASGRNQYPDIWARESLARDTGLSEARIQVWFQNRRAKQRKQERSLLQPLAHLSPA
The target of assay [24] is MSX2 (Homo sapiens, UniProt P35548 130-214, F161Y).
Chain of MSX2 (Homo sapiens, UniProt P35548 130-214, F161Y) (P35548 130-214 F161Y): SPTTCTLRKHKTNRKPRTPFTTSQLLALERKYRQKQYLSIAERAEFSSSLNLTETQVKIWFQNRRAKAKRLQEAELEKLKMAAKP
Assay [25] concerns the target HOXC9 (Homo sapiens, UniProt P31274 178-260, K195R).
Assay [26] has as its target HOXC9 (Homo sapiens, UniProt P31274 178-260).
Assay [27] addresses HOXC9 (Homo sapiens, UniProt P31274 178-260, R193K).
The target in assay [28] is HOXC9 (Homo sapiens, UniProt P31274 178-260, R222W).
Chain of HOXC9 (Homo sapiens, UniProt P31274 178-260, R222W) (P31274 178-260 R222W): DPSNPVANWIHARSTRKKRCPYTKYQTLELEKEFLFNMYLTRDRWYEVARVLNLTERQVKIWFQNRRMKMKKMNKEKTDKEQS
For assay [29], the target named is HOXB6 (Homo sapiens, UniProt P17509 132-218, K202E).
Chain of HOXB6 (P17509 132-218 K202E): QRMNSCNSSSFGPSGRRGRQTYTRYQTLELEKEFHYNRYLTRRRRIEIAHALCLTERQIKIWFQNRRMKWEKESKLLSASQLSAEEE
Assay [30] has as its target HOXA7 (Homo sapiens, UniProt P31268 116-202).
Assay [31] deals with HOXD13 (Homo sapiens, UniProt P35453 263-343, T313R).
Chain of HOXD13 (Homo sapiens, UniProt P35453 263-343, T313R) (P35453 263-343 T313R): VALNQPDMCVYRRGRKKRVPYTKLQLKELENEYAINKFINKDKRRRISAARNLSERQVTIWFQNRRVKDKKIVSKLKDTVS
Assay [32] concerns the target HOXD13 (Homo sapiens, UniProt P35453 263-343).
The target in assay [33] is HOXD13 (Homo sapiens, UniProt P35453 263-343, T313A).
Chain of HOXD13 (Homo sapiens, UniProt P35453 263-343, T313A) (P35453 263-343 T313A): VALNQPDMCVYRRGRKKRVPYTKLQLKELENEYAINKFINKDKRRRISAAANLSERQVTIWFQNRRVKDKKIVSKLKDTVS
The target of assay [34] is HOXA7 (Homo sapiens, UniProt P31268 116-202, W177C).
Chain of HOXA7 (Homo sapiens, UniProt P31268 116-202, W177C) (P31268 116-202 W177C): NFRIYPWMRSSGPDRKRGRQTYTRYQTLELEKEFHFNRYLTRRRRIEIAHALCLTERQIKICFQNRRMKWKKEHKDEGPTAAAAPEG

Chain of HOXB9 (Homo sapiens, UniProt P17482 171-250, T197M) (P17482 171-250 T197M): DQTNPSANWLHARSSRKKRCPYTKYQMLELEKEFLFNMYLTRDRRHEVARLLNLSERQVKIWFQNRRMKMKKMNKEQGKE
Chain of ALX3 (Homo sapiens, UniProt O95076 139-225, L168Q) (O95076 139-225 L168Q): as the sequence (O95076 139-225) above, with L30Q counted along it
Chain of ALX3 (Homo sapiens, UniProt O95076 139-225, N203S) (O95076 139-225 N203S): as the sequence (O95076 139-225) above, with N65S counted along it
Chain of ALX3 (Homo sapiens, UniProt O95076 139-225, N203Q) (O95076 139-225 N203Q): as the sequence (O95076 139-225) above, with N65Q counted along it
Chain of HOXC9 (Homo sapiens, UniProt P31274 178-260, K195R) (P31274 178-260 K195R): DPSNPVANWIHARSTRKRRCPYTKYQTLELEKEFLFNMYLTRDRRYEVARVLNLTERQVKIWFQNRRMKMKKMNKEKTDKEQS
Chain of HOXC9 (Homo sapiens, UniProt P31274 178-260, R193K) (P31274 178-260 R193K): as the sequence (P31274 178-260 R222W) above, with R16K, W45R counted along it
Chain of HOXA2 (Homo sapiens, UniProt O43364 129-215, Y150S) (O43364 129-215 Y150S): as the sequence (O43364 129-215 R185K) above, with Y22S, K57R counted along it
Chain of MSX2 (Homo sapiens, UniProt P35548 130-214) (P35548 130-214): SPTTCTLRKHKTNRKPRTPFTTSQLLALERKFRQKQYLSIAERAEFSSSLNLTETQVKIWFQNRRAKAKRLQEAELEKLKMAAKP
Chain of HOXA7 (Homo sapiens, UniProt P31268 116-202) (P31268 116-202): as the sequence (P31268 116-202 W177C) above, with C62W counted along it
Chain of HOXC9 (Homo sapiens, UniProt P31274 178-260) (P31274 178-260): as the sequence (P31274 178-260 R222W) above, with W45R counted along it
Chain of HOXD13 (Homo sapiens, UniProt P35453 263-343) (P35453 263-343): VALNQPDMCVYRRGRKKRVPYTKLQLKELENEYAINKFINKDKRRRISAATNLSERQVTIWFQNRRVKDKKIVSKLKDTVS
Chain of HOXA2 (Homo sapiens, UniProt O43364 129-215) (O43364 129-215): as the sequence (O43364 129-215 R185K) above, with K57R counted along it
Chain of HOXA2 (Homo sapiens, UniProt O43364 129-215, R185T) (O43364 129-215 R185T): as the sequence (O43364 129-215 R185K) above, with K57T counted along it

Consider AGGCCCCC, for which the binding signal in [1] is 8.34 upbm affinity estimate (log intensity, higher = more binding, comparable within an allelic series); in assay [2], 9.04 upbm affinity estimate (log intensity, higher = more binding, comparable within an allelic series); in assay [3], 9.05 upbm affinity estimate (log intensity, higher = more binding, comparable within an allelic series); in assay [4], 7.07 upbm affinity estimate (log intensity, higher = more binding, comparable within an allelic series); in assay [5], 8.29 upbm affinity estimate (log intensity, higher = more binding, comparable within an allelic series); in assay [6] it was 7.63 upbm affinity estimate (log intensity, higher = more binding, comparable within an allelic series). Besides, the binding signal in [7] is 9.09 upbm affinity estimate (log intensity, higher = more binding, comparable within an allelic series); in assay [8], 9.91 upbm affinity estimate (log intensity, higher = more binding, comparable within an allelic series); in assay [9] it was 8.99 upbm affinity estimate (log intensity, higher = more binding, comparable within an allelic series); in assay [10], 7.61 upbm affinity estimate (log intensity, higher = more binding, comparable within an allelic series); in assay [11], 8.97 upbm affinity estimate (log intensity, higher = more binding, comparable within an allelic series); in assay [12] it was 7.47 upbm affinity estimate (log intensity, higher = more binding, comparable within an allelic series). Further, the binding signal was 8.32 upbm affinity estimate (log intensity, higher = more binding, comparable within an allelic series) in assay [13]; 7.5 upbm affinity estimate (log intensity, higher = more binding, comparable within an allelic series) in assay [14]; 9.06 upbm affinity estimate (log intensity, higher = more binding, comparable within an allelic series) in assay [15]; 10.2 upbm affinity estimate (log intensity, higher = more binding, comparable within an allelic series) in [16]; 7.61 upbm affinity estimate (log intensity, higher = more binding, comparable within an allelic series) in assay [17]; 7.21 upbm affinity estimate (log intensity, higher = more binding, comparable within an allelic series) in assay [18].
For the sequence GCTCTCCC, the binding signal is 8.34 upbm affinity estimate (log intensity, higher = more binding, comparable within an allelic series) in [1]; 9.21 upbm affinity estimate (log intensity, higher = more binding, comparable within an allelic series) in assay [2]; 9.22 upbm affinity estimate (log intensity, higher = more binding, comparable within an allelic series) in assay [3]; 8.35 upbm affinity estimate (log intensity, higher = more binding, comparable within an allelic series) in assay [5]; 9.54 upbm affinity estimate (log intensity, higher = more binding, comparable within an allelic series) in assay [19]; 9.3 upbm affinity estimate (log intensity, higher = more binding, comparable within an allelic series) in assay [7]. For the same sequence, the binding signal in [9] was 9.23 upbm affinity estimate (log intensity, higher = more binding, comparable within an allelic series); in assay [20], 9.45 upbm affinity estimate (log intensity, higher = more binding, comparable within an allelic series); in assay [11], 9.16 upbm affinity estimate (log intensity, higher = more binding, comparable within an allelic series); in assay [21], 6.88 upbm affinity estimate (log intensity, higher = more binding, comparable within an allelic series); in assay [22], 6.87 upbm affinity estimate (log intensity, higher = more binding, comparable within an allelic series); in [13], 8.35 upbm affinity estimate (log intensity, higher = more binding, comparable within an allelic series). The binding signal in [23] is 6.53 upbm affinity estimate (log intensity, higher = more binding, comparable within an allelic series); in [24], 9.57 upbm affinity estimate (log intensity, higher = more binding, comparable within an allelic series); in [15], 9.27 upbm affinity estimate (log intensity, higher = more binding, comparable within an allelic series).
With GGTCCCGA, the binding signal in [1] was 8.6 upbm affinity estimate (log intensity, higher = more binding, comparable within an allelic series); in assay [25] it was 9.69 upbm affinity estimate (log intensity, higher = more binding, comparable within an allelic series); in assay [5] it was 8.47 upbm affinity estimate (log intensity, higher = more binding, comparable within an allelic series); in [26], 9.62 upbm affinity estimate (log intensity, higher = more binding, comparable within an allelic series); in assay [27], 9.59 upbm affinity estimate (log intensity, higher = more binding, comparable within an allelic series); in assay [13] it was 8.44 upbm affinity estimate (log intensity, higher = more binding, comparable within an allelic series). In addition, in [28], the binding signal is 9.74 upbm affinity estimate (log intensity, higher = more binding, comparable within an allelic series).
With AATATAAT, the binding signal in [1] was 9.96 upbm affinity estimate (log intensity, higher = more binding, comparable within an allelic series); in assay [29] it was 10 upbm affinity estimate (log intensity, higher = more binding, comparable within an allelic series); in assay [6], 8.52 upbm affinity estimate (log intensity, higher = more binding, comparable within an allelic series); in assay [9], 10.7 upbm affinity estimate (log intensity, higher = more binding, comparable within an allelic series); in [10] it was 11.4 upbm affinity estimate (log intensity, higher = more binding, comparable within an allelic series); in assay [12] it was 9.35 upbm affinity estimate (log intensity, higher = more binding, comparable within an allelic series). The binding signal in assay [14] was 9.24 upbm affinity estimate (log intensity, higher = more binding, comparable within an allelic series); in assay [17], 8.65 upbm affinity estimate (log intensity, higher = more binding, comparable within an allelic series).
For CTATAAAC, the binding signal was 9.58 upbm affinity estimate (log intensity, higher = more binding, comparable within an allelic series) in assay [1]; 9.84 upbm affinity estimate (log intensity, higher = more binding, comparable within an allelic series) in [30]; 11.5 upbm affinity estimate (log intensity, higher = more binding, comparable within an allelic series) in [5]; 10.9 upbm affinity estimate (log intensity, higher = more binding, comparable within an allelic series) in assay [31]; 12.2 upbm affinity estimate (log intensity, higher = more binding, comparable within an allelic series) in assay [32]; 12 upbm affinity estimate (log intensity, higher = more binding, comparable within an allelic series) in assay [33]. Moreover, the binding signal in assay [13] was 11.2 upbm affinity estimate (log intensity, higher = more binding, comparable within an allelic series); in assay [34], 8.92 upbm affinity estimate (log intensity, higher = more binding, comparable within an allelic series).
